According to PubChem BioAssay (NCATS):
Results filed as inconclusive are left out. A call without a number means that no potency is given here. Calls of active or inactive are those of the source. Calls come from the whole dose curve; as a rule, active = well fitted cell-killing curve with a large enough effect; inconclusive = small, poorly fitted or top-dose-only effect; inactive = flat fitted curve, though single readings scatter. Starred links: 1 amine or outer side, 2 acyl side, 3 side chain; linkers in the order of their positions; H or OH if unused. Positions of bridges follow the written chain, without caps; N, C: chain ends. Non-standard residues stand in square brackets, D forms with d. Residues, ends and D or L forms follow the SMILES beside them. ξ: configuration not given here. *: point of attachment. X3 = C[C@@H](Oc1ccc([C@H](N[*:1])C(=O)[*:2])cc1)[C@]1(/C=C\C(=O)[*:3])CO1; d(aIle) = CC[C@H](C)[C@@H](N)C(=O)O; X2 = CC(C)[C@@H](O)C(C)C(=O)*; ξNMeF = CNC(Cc1ccccc1)C(=O)O; ξT = CC(O)C(N)C(=O)O; ξS = NC(CO)C(=O)O

experiment: OV-KATE Cancer Cell Toxicity qHTS against the NCATS CANVASS Library (AID 1347345); conditions: OV-KATE cells viability, CellTiter-Glo luminescence, 72 h; series mostly up to 38.3 µM
Excerpt: Natural products and their derivatives continue to be wellsprings of nascent therapeutic potential. However, many laboratories have limited resources for biological evaluation, leaving their previously isolated or synthesized compounds largely or completely untested. To address this issue, the Canvass library of natural products was assembled (https://tripod.nih.gov/canvass), in collaboration with academic and industry researchers, for quantitative high-throughput screening (qHTS) across a diverse set of cell-based and biochemical assays. The pure (>85% purity by liquid chromatography/mass spectrometry [LC/MS]) Canvass library of 346 natural products were submitted by 45 academic laboratories and companies around the world. We collected pure natural products to circumvent deconvolution and structure elucidation due to time and resource limitations. The library was formatted into 1536-well plates and evaluated in 50 qHTS (in an 11-pnt concentration series) bioassays with broad scope of disease-relevant mechanisms. The resulting data set from 50 different assays was then systematically analyzed to identify overall trends and specific natural products with interesting biological activities. Reported herein are the results of each individual qHTS and their corresponding assay protocol. National Center for Advancing Translational Sciences (NCATS), Rockville, MD National Institute of Health (NIH), Bethesda, Maryland
Cancer Cell Toxicity protocol for cell lines COV-362, OV-KATE, OV-SAHO, UWB1.289, UWB1.289-WTBRCA1, HEK-293, HPAF-II, Panc-1005, SW1088, or U-118MG. 1. In a 1536 well, white solid bottom tissue culture plates (Corning 7494), corresponding cells (COV-362, OV-KATE, OV-SAHO, UWB1.289, UWB1.289-WTBRCA1, HEK-293, HPAF-II, Panc-1005, SW1088, or U-118MG) were dispensed in each well at a final concentration of 1000 cells / well (6uL volume) using the Multidrop Combi (Thermo Fisher Scientific) dispenser. 2. The plates were incubated for 4 hours at 37 degrees C/5% CO2/95% Rh. 3. Compounds were pin transferred (~23nL volume) via Wako Pin-tool (Wako Automation, Richmond VA) equipped with a 1536 pin head. The assay plates were treated with compounds in an 11-pnt concentration series with a final concentration range of […] to 85uM. 4. Bortezomib was used as a single dose control (0.5mM column 4, rows 1 - 32) at a final concentration of 1.9uM and as a 16pnt titration (1mM; 1:2 dilution; 16-points; n = 2; column 3, rows 1 - 32) with final concentration range of 0.1nM - 3.8uM. 5. The assay plates were incubated for 72 hours at 37 degrees C/5% CO2/95% Rh. 6. 3uL CellTiter-Glo detection reagent was then added to the plates (columns 2 - 48, rows 1 - 32) and incubated at room temperature for additional 15min. 7. Luminescence signal was acquired via the ViewLux plate reader (PerkinElmer) using a clear filter, 2 second exposure and 2x binning settings.
Potency is the fitted concentration of half-maximal effect.

Structure (SMILES)	Potency
CO[C@@]12c3c(C)cc(O)c4c(=O)occ(c34)C(=O)[C@@H]1[C@]13COC(=O)c4c(O)cc(C)c(c41)C(=O)[C@H]2[C@@H]3OC(C)=O	inactive
CC[C@H](C)[C@H]1NC(=O)[C@@H](NC(=O)C(C)[C@H](O)C(C)C)[C@@H](C)OC(=O)C2COC(=O)CNC(=O)/C=C\[C@]3(CO3)[C@@H](C)Oc3ccc(cc3)[C@H](NC1=O)C(=O)N(C)C(Cc1ccccc1)C(=O)NC(C(C)O)C(=O)N2 (some centres undefined) (X2-T[d(aIle)][X3][ξNMeF][ξT][ξS]; ester 1-C; linker 3-6 via G)	inactive
C1=C2CCCN[C@H]2C2CC1[C@H]1CCCCN1C2 (some centres undefined)	inactive
COC1=C(C2=C(OC)C(=O)c3cc4c(c(O)c3C2=O)C(=O)O[C@H](C)C4)C(=O)c2c(cc3c(c2O)C(=O)O[C@H](C)C3)C1=O	inactive
O[C@H]1C=C[C@@]23CCN(Cc4cc5c(cc42)OCO5)[C@@H]3C1	inactive
CC[C@]12C=CCN3CC[C@]4(C(=C(C(=O)OC)C1)Nc1ccccc14)[C@@H]32	inactive
CCCC[C@@H](C)/C=C1/CN2CCC[C@H]2[C@@](C)(O)[C@@H]1O	inactive
CC[C@@H]1CN2CCC3(Nc4cccc(OC)c4C3=O)[C@@H]2C[C@@H]1/C(=C\OC)C(=O)OC (some centres undefined)	inactive
CCCC[C@@H]1CC[C@H]2CCCC(CCCO)N12 (some centres undefined)	inactive
C=CC(C)(C)[C@@]12C[C@H]3C(=O)N/C(=C\c4cnc[nH]4)C(=O)N3[C@@H]1Nc1ccccc12	inactive
C=CC(C)(C)[C@@]12C[C@H]3C(=O)N/C(=C/c4cnc[nH]4)C(=O)N3[C@@H]1Nc1ccccc12	inactive
CCCCC1CC[C@H]2CCCC(CCC)N12 (some centres undefined)	inactive
c1ccc2nc3c(cc2c1)[nH]c1ccccc13	inactive
C/C=C1/CN2CC[C@@]34c5ccccc5N(C)[C@@H]3[C@@H]2C[C@@H]1[C@H]4C(=O)OC	inactive
CC[C@H]1CN2CCc3c([nH]c4cccc(OC)c34)[C@@H]2C[C@@H]1/C(=C\OC)C(=O)OC	inactive
C[N+](C)(C)CCc1c[nH]c2ccccc12	inactive
CCC(=O)N[C@@H](C[C@H](C)C(Cl)(Cl)Cl)C(=O)N1C(=O)C=C(OC)[C@@H]1C[C@H](C)C(Cl)Cl	inactive
CO[C@@H](/C=C/CC/C=C/C(=O)O)[C@@H](O)[C@H](C)/C=C(\C)[C@H](O)[C@H](C)C(=O)CCCC1CC(=O)NC(=O)C1	inactive
C=C[C@]12C=CCN3CC[C@@]4(c5ccccc5NC(=O)[C@@H]4C1)[C@@H]32	inactive
CO[C@H]1C[C@H](O[C@H]2[C@@H](O)C[C@H](O[C@H]3CC[C@]4(C=O)[C@H]5CC[C@]6(C)C(C7=CC(=O)OC7)CC[C@]6(O)[C@@H]5CC[C@]4(O)C3)O[C@@H]2C)O[C@H](C)[C@H]1O[C@H]1C[C@@H](OC)[C@@H](O[C@@H]2O[C@H](CO)[C@@H](O)[C@H](O)[C@H]2O)[C@@H](C)O1 (some centres undefined)	265 nM (active)
C/C=C(\C)C(=O)O[C@@H]1[C@@H](O)[C@@H]2O[C@H]3[C@H](O[C@@H](CCCCC)CCCCCCC(=O)CCC(=O)OC[C@@H](O2)[C@H]1OC(=O)/C=C/c1ccccc1)O[C@H](C)[C@H](OC(C)=O)[C@@H]3O	188 nM (active)
C/C=C1/CN2C3CC1C1=CCC(=O)N4c5ccccc5[C@@]3(C[C@@H]2C2=C[C@H]3C5CC6N(CC[C@@]67c6ccccc6N(C2=O)[C@@H]37)C/C5=C/C)[C@H]14 (some centres undefined)	inactive
C/C=C1/CN2CC[C@]34C(=C(C(=O)OC)[C@H]1C[C@H]23)Nc1ccccc14	inactive
C=C[C@H]1CN2CCc3c([nH]c4cccc(OC)c34)[C@@H]2C[C@@H]1/C(=C\OC)C(=O)OC	inactive
